Experimental findings from PubChem BioAssay AID1835 (Johns Hopkins Ion Channel Center, 2009) are described below.

The whole screen tested about 2,400 compounds, of which about 750 (31%) were called active. Some of the results follow. Unmarked numbers belong to inactive results.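 Rule for the calls: active = median signal gain over dofetilide-blocked control wells reaching their mean plus 3 SD, so readout 1 at least 0; inactive = the rest.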

The target of the assay is Voltage-gated inwardly rectifying potassium channel KCNH2 (Homo sapiens) (UniProt Q12809). Put plainly: hERG protection against dofetilide inhibition, confirmation, cell-based, thallium flux, duplicate retest, dofetilide IC70 (AID 1835). The note with it: hERG cell line, FluxOR thallium flux, dofetilide-blocked; at 10 µM; active compounds read high. Background: The hERG channel carries a current that helps repolarise heart muscle cells.
Sequence of Voltage-gated inwardly rectifying potassium channel KCNH2 (Homo sapiens) (Q12809 whole entry, looked up): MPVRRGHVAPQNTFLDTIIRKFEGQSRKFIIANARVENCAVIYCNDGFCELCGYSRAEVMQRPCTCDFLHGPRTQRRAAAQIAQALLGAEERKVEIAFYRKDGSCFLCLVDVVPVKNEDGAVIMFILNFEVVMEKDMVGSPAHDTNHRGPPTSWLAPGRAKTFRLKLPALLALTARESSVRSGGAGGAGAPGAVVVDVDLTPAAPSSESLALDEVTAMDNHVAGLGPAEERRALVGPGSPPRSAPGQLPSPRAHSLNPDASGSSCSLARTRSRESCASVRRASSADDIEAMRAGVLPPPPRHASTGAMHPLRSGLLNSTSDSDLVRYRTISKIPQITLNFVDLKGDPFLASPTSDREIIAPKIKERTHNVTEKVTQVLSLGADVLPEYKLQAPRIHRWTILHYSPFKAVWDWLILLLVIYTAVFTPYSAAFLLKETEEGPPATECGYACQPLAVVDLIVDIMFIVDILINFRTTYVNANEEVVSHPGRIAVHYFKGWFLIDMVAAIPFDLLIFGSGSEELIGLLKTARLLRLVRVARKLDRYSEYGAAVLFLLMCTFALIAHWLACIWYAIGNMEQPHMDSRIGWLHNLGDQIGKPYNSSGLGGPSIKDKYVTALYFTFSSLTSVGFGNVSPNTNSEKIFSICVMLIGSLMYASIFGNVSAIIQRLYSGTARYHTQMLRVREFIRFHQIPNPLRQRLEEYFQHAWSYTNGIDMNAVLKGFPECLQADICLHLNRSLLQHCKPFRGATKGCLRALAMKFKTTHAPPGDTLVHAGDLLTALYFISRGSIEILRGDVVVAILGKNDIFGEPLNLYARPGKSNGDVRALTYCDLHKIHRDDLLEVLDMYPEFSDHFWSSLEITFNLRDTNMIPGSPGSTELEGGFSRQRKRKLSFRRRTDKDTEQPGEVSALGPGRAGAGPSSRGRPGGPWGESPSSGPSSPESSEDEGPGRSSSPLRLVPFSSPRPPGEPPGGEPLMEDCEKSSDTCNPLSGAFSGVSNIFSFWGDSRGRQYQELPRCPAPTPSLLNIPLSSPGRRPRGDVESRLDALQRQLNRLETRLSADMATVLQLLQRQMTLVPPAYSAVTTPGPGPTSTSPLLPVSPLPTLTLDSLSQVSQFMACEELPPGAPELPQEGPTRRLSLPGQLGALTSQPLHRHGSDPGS
In the case of `O=C(COc1nsnc1N1CCOCC1)Nc1ccc(Cl)cc1`, the activity increase over dofetilide control, less the hit threshold was -21%.

Take `Oc1ccc2[nH]cnc2c1CN1CCCCC1`: the activity increase over dofetilide control, less the hit threshold was -18%.

On to `O=c1c2cc(Br)ccc2nc(-c2ccccc2)n1O`, for which the activity increase over dofetilide control, less the hit threshold was 45% (active).

In the case of `O=C(Cc1ccccc1)Nn1c(-c2ccccc2)nc2ccccc2c1=O`, the activity increase over dofetilide control, less the hit threshold was -15%.

For the compound `Cc1ccc(N2CCN(C(=O)N3CCCC3)CC2)cc1C`, the activity increase over dofetilide control, less the hit threshold was 5% (active).

For the compound `Oc1ccc(Cl)cc1C1=NNC(c2cccs2)C1` (configuration not stated), the activity increase over dofetilide control, less the hit threshold is 10% (active).

In the case of `CCOc1ccc(N)c(SSc2cc(OCC)ccc2N)c1`, the activity increase over dofetilide control, less the hit threshold is -43%.

For the compound `O=c1[nH]c2ccccc2nc1C(F)(F)C(F)F`, the activity increase over dofetilide control, less the hit threshold was -11%.

Turning to `CCOC(=O)N/N=C/C=C/c1ccccc1[N+](=O)[O-]`, the activity increase over dofetilide control, less the hit threshold is 4% (active).

As for `Cc1csc(NC(=O)c2cc3c(s2)CCCC3)n1`, the activity increase over dofetilide control, less the hit threshold is -5%.

With `O=C(Nc1cccnc1)c1ccc(COc2cc(Cl)ccc2Cl)o1`, the activity increase over dofetilide control, less the hit threshold was 0% (active).

Take `Cc1onc(C(=O)N2CCC(C(N)=O)CC2)c1-c1ccccc1Cl`: the activity increase over dofetilide control, less the hit threshold is -17%.

In the case of `O=C1NC(=S)SC1=C1CCCCCC1`, the activity increase over dofetilide control, less the hit threshold is 53% (active).

With `CC(C)Oc1ccccc1C1(c2ccccc2)NC(=O)NC1=O` (configuration not stated), the activity increase over dofetilide control, less the hit threshold was -16%.

As to `CN1C(=O)c2ccc(C(=O)NCc3ccccc3)cc2C1=O`, the activity increase over dofetilide control, less the hit threshold is -16%.

For `O=C1CC(O)(C(F)(F)F)Oc2c1ccc1ccccc21` (configuration not stated), the activity increase over dofetilide control, less the hit threshold is 13% (active).

Regarding `CCCn1c(SCC(=O)N2CCN(C(C)=O)CC2)nc2sc3c(c2c1=O)CCC3`, the activity increase over dofetilide control, less the hit threshold is 20% (active).

With `COc1ccc(NC(=O)C(=O)NNC(=O)c2ccc(Cl)cc2Cl)cc1`, the activity increase over dofetilide control, less the hit threshold was 59% (active).

In the case of `Cc1nc2cc3sc(C)nc3cc2s1`, the activity increase over dofetilide control, less the hit threshold was -8%.

As for `COc1cc(S(=O)(=O)n2cnc(C)c2)ccc1Cl`, the activity increase over dofetilide control, less the hit threshold is -20%.

Turning to `Cc1sc2ncnc(SCC(=O)NC(=O)c3cccn3C)c2c1C`, the activity increase over dofetilide control, less the hit threshold is 2% (active).

`CC(C)(C)NC(=O)CN(C(=O)CS(=O)CC(=O)Nc1ccc(F)cc1)c1cccc(F)c1` (configuration not stated): the activity increase over dofetilide control, less the hit threshold is -13%.

Regarding `O=C(CNC1CCCCCC1)Nc1ccccc1N1CCOCC1`, the activity increase over dofetilide control, less the hit threshold is -12%.

In the case of `Cc1ccc(NC(=S)c2nc3ccccc3s2)cc1`, the activity increase over dofetilide control, less the hit threshold is 5% (active).

On to `CCOc1cc(/C=C2/C(=O)ON=C2C)ccc1O`, for which the activity increase over dofetilide control, less the hit threshold is -22%.

Consider `CCCCCCCc1c(O)nc(SCC(=O)O)[nH]c1=O`, for which the activity increase over dofetilide control, less the hit threshold was -6%.

Take `CCCn1nnnc1NC(=O)c1cc(Cl)ccc1Cl`: the activity increase over dofetilide control, less the hit threshold was -8%.
